# Assay results published in PMC4336329 (PLoS ONE, 2015).
# The whole screen tested about 310,000 compounds, of which about 14,000 (4.5%) showed an effect of 50% or more. Effects have a minus sign here. This excerpt belongs to a sample that is enriched for strong results.
# Molecular target: human ether-à-go-go-related gene (hERG) potassium channel (human, UniProt Q12809)
# Assay: primary screen, population patch clamp on CHO cells stably expressing hERG; higher = less effect of the substance
# 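Also: peak tail current of the secondary pulse compared with the same well before compound.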
# Chain of human ether-à-go-go-related gene (hERG) potassium channel (Q12809 whole entry, looked up): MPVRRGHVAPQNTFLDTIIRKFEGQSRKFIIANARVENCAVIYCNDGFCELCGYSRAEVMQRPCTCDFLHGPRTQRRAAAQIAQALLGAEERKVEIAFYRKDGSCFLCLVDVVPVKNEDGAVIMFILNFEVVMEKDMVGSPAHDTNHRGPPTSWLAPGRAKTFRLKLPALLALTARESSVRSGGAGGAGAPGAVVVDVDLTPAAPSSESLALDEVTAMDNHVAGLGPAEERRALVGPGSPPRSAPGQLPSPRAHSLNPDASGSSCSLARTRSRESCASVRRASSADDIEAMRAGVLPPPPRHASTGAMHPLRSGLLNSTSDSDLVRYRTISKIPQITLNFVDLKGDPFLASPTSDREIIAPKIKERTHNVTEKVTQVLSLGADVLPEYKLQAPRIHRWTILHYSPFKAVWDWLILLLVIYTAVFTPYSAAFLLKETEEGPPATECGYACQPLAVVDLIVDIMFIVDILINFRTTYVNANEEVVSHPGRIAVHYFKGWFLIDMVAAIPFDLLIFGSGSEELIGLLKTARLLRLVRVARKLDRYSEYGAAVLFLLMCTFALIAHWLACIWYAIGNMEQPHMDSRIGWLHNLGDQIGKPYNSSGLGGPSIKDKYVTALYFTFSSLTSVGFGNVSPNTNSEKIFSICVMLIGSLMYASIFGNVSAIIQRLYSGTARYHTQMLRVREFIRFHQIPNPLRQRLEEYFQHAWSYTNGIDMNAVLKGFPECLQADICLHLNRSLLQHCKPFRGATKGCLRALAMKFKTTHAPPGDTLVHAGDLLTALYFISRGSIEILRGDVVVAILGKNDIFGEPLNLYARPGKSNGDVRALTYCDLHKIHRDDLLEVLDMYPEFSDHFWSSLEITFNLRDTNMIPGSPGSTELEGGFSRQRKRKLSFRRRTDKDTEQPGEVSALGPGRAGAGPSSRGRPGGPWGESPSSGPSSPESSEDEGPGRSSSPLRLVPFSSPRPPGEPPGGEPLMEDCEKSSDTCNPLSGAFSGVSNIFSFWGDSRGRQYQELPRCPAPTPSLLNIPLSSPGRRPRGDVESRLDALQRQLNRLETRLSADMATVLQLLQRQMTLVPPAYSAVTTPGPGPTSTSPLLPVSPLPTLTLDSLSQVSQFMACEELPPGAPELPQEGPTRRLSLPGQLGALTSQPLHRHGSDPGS
row,SMILES,"hERG current change (%, negative = inhibition) at 10uM [%]"
1,CCCCn1nc(C(=O)NC2=NCCS2)c2ccccc2c1=O,-16.3
2,CCOC(=O)N1CCC(N2Cc3cccc(C(=O)N4CCN(C5CCCCC5)CC4)c3C2=O)CC1,-62.4
3,O=C(Nc1nc(-c2ccc(F)cc2)cs1)C1CCCO1 (centres unmarked),-6.67
4,CC(=O)NCCC(=O)N1CCc2c([nH]c3ccccc23)C1c1cccc(C)c1 (centres unmarked),-14.3
5,Cl.O=C(CSc1nc2ccccc2[nH]1)N1CCN(C(=O)c2ccco2)CC1,-23.4
6,O=C(O)CSc1c2c(nc3cc(C(=O)NCCN4CCOCC4)ccc13)CCC2,-6.18
7,Cc1ccccc1NC(=O)c1cnn(-c2ccccc2)c1NC(=O)c1ccco1,0.329
8,O=C(CN(C(=O)CNC(=O)c1ccco1)c1ccc(Cl)c(Cl)c1)NC1CCCCC1,-27.2
9,COc1cc(-c2noc(C)c2/C=C/c2cccc([N+](=O)[O-])c2)cc(OC)c1OC,-2.59
10,Cc1ccc(COc2cccc3c2CCN(Cc2ccc(F)cc2)C3=O)cc1,6.8
11,CCC(CC)COC(=O)C1=C(C)NC(=O)NC1c1ccc([N+](=O)[O-])cc1 (centres unmarked),11.6
12,COc1ccc(/C=N/NC(=O)CCn2c3ccccc3c3ccccc32)cc1O,5.18
13,COc1ccc(NC(=O)CSc2nnc(-c3cccnc3)n2C)cc1,8.3
14,O=C(CSc1nnc2scc(-c3ccccc3)n12)N1CCN(Cc2ccccc2)CC1,-41.8
15,COC(CNC(=O)c1ccc(CS(=O)(=O)c2c(Cl)cccc2Cl)o1)OC,21.2
16,COc1ccccc1N1CCN(C2CCCN(Cc3ccc(Cl)cc3)C2)CC1 (centres unmarked),-41.1
17,O=C(Nc1ccccc1)OC(CN1CCCCC1)C(F)(F)F (centres unmarked),6.17
18,CCOc1ccc(CCNC(=O)C2CCCN(c3ncnc4c3nc3n4CCCCC3)C2)cc1 (centres unmarked),-58.6
19,O=C(NCc1ccco1)c1ccc(Cn2cc([N+](=O)[O-])cn2)o1,-10.3

row,SMILES,"hERG current change (%, negative = inhibition) at 10uM [%]"
1,COc1cccc(C2c3[nH]c4ccccc4c3CCN2Cc2cccn2-c2ncccn2)c1 (centres unmarked),-76.1
2,Oc1ccc(Br)cc1CNn1cnnc1,13.9
3,CC(C)C(=O)Nc1ccc2c(c1)nc(CCN1CCN(c3ccccc3)CC1)n2C,-40.4
4,Cc1cc(Nc2cccc(Br)c2)c2ccccc2n1,-86.2
5,CS(=O)(=O)c1ccc(NC(=O)c2cccc(-n3cnnn3)c2)cc1,12.1
6,CCN1CCN(CCNC(=O)Nc2ccc([N+](=O)[O-])cc2)CC1,-12.2
7,COCCCn1c(=N)c(C(=O)NCc2ccc3c(c2)OCO3)cc2c(=O)n3ccccc3nc21,-83.5
8,CC(C)NC(=O)c1ccc(CN2CCC(Cc3ccccc3)CC2)cc1,-37.2
9,N=c1c(C(=O)NCc2ccco2)cc2c(=O)n3ccccc3nc2n1Cc1ccccc1,-79.3
10,CN1CCN(C(=O)CN(C)S(=O)(=O)c2ccc(F)cc2)CC1,16.8
11,Cc1nn(CC(=O)NCCCN2CCN(Cc3ccccc3)CC2)c(=O)c2cc(-c3ccccc3)nn12,-70.1
12,O=C(Nc1ccc2c(c1)OCO2)[C@@H]1CCCN1S(=O)(=O)c1cccc2cccnc12,-6.18
13,CCOC(=O)CC(NC(=O)c1cc2cc(Cl)cc(Cl)c2oc1=O)c1cccc([N+](=O)[O-])c1 (centres unmarked),-66.8
14,CC(C)(C)OC(=O)CNC(=O)c1[nH]cnc1C(=O)Nc1ccc(CNC(=O)OC(C)(C)C)cc1,-0.221
15,CCSc1nnc(NC(=O)Cc2ccccc2OC)s1,13
16,CC(C)c1ccc(C(O)c2cnc(C(C)C)n2C)cc1 (centres unmarked),-27.5
17,CCOc1ccc(CN2CCN(CC3=Cc4cccc(OC)c4OC3)CC2CCO)cc1 (centres unmarked),-83.4
18,CC(C)(C)n1nnnc1CN(Cc1cccnc1)Cc1ccccc1Cl,-33
19,O=C(NCc1ccccc1)c1c(O)c2ccccc2[nH]c1=O,15.4

row,SMILES,"hERG current change (%, negative = inhibition) at 10uM [%]"
1,CC1CCCN(CC(O)COCc2ccccc2)C1.Cl (centres unmarked),-1.07
2,COC(=O)C1=C(c2ccccc2)C[C@@H]2CC[C@H]1N2C(=O)NCc1cccc2ccccc12,-12.2
3,Cl.c1ccc(CN(CC2=NCCN2)c2ccccc2)cc1,-29.7
4,CCOc1ccc(C(=O)NCCN2CCCC2)cc1.Cl,-40.6
5,O=C1C(Cl)=C(Nc2ccccc2O)C(=O)N1c1ccccc1,0.891
6,Cc1ccc(-c2nc(N)c3c(-c4ccc(C)cc4)nn(C(C)(C)C)c3n2)cc1,-1.71
7,C=C[C@@]1(C)CC(=O)[C@]2(O)[C@@]3(C)[C@@H](O)CCC(C)(C)[C@@H]3[C@H](OC(C)=O)[C@H](O)[C@@]2(C)O1,7.62
8,COc1cc2ncnc(NCc3ccc(C)o3)c2cc1OC,-11.5
9,O=C(O)C1CCCCC1C(=O)Nc1cc(Cl)ccc1Cl (centres unmarked),10.3
10,CC1C(=O)N2CCCc3cc(S(=O)(=O)N4CCN(c5ccc(F)cc5)CC4)cc1c32 (centres unmarked),-50.3
11,CCN1CCN(c2nc(Nc3ccccc3F)nc(N)c2[N+](=O)[O-])CC1,-56.6
12,CCCCNC(=O)C1Cc2cc(S(=O)(=O)N3CCCCC3)ccc2N1C(C)=O (centres unmarked),17.4
13,Cc1ccc(-c2[nH]nc3c2C(c2ccsc2)C(C#N)=C(N)O3)cc1 (centres unmarked),-18.9
14,Cc1ccc(C(=O)NCC(=O)O)o1,-5.14
15,N=c1c(C(=O)NCc2ccco2)cc2c(=O)n3ccccc3nc2n1CCc1ccccc1,-76.7
16,CC(=O)OCC[C@H](NS(=O)(=O)OCC(Cl)(Cl)Cl)c1ccccc1,1.61
17,Cc1ccc(-c2n[nH]c(=O)c3ccccc23)cc1N,5.75
18,CC(=O)c1sc(N2CCOCC2)nc1-c1ccccc1,-6.27
